Compounds with a hit are over-represented: about 11% of the library has one in this group of screens.
Pf growth 96h – P. falciparum growth inhibition at 96 hour, primary screen for plastid delayed-death inhibitors. P. falciparum luciferase reporter growth, 96 h. Potency, µM (titrated, usually from 28.7 µM), for the others: at the top dose activity change, negative = inhibition, actives largely listed as inhibitors. actives 6.9% (n = 320,000). AID 504834
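Luminescence readout: decreased luciferase signal marks inhibited growth of reporter-expressing P. falciparum in infected red cells (2% hematocrit, 0.05% parasitemia final), exposed to compound two generations (96 h, 37 C, 5% CO2).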
AMA1-RON2 inh – inhibitors of Plasmodium falciparum AMA1-RON2 interaction. AID 720542. AlphaScreen AMA1-biotinylated RON2 peptide binding. actives 0.2% (n = 360,000). Potency, µM (highest dose often 58.2 µM), for the others: at the top dose activity change, negative = inhibition, hits mostly inhibitors;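 further: 0% = vehicle wells and -100% = peptide control; nearly all actives have a fitted effect of over 45% in size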
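AMA1 (3D7) with his tag at 25 nM final met compounds first, then biotinylated RON2 peptide at 25 nM; detection used donor plus acceptor beads, 10 µg/mL apiece, read by AlphaScreen after 30 min at room temperature.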
HCV inhibitor – blocks hepatitis C virus; Huh7.5.1 HCVcc-Cre infection, luciferase reporter, 44 h; Potency, µM (series often up to 41.8 µM), without a hit: at the top dose activity change, negative = inhibition, actives largely listed as inhibitors; actives 3.4% (n = 340,000); AID 651820
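Compounds are dispensed onto cells plated 4 h earlier at 1,000 per well, with HCVcc-Cre virus (about 0.5 moi) added next. Following 44 h of culture, luminescent signal is measured for 15 sec after 15 min with substrate at room temperature.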
Pf growth 48h – P. falciparum growth inhibition at 48 hours (one generation). P. falciparum luciferase growth in erythrocytes, 48 h. Potency, µM (top dose mostly 28.7 µM), for inactives: at the highest dose activity change, negative = inhibition, usual class: inhibitors. actives 5.9% (n = 310,000). AID 504832
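In quantitative HTS format, infected erythrocytes bearing luciferase-reporter parasites were treated for a single generation at 37 C. Luminescence after adding detection reagent served as the growth measure.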
Active calls of the source: *; ? = inconclusive; · = no result given; [ ] = dose if it differs, or a comment. The call rests on the fitted dose curve; in most records, active means well fitted curve in the direction sought with a large enough effect; inconclusive means small, poorly fitted or top-dose-only effect, or another doubt; inactive means no such curve, though single readings can be large; an effect the other way counts as inactive or inconclusive. Unless noted, on the % scale 0 is the no-effect control and ±100 the full control effect; potency means the concentration at half of the fitted maximal effect.

SMILES	Pf growth 96h	AMA1-RON2 inh	HCV inhibitor	Pf growth 48h
CCN(CC)CCNC(=O)c1ccc(NC(=O)c2cccc(S(=O)(=O)N(C)C3CCCCC3)c2)cc1	·	84%	?	·
CCc1ccc(/C=C2/C(=O)NC(=O)N2C(C)=O)cc1	61%	4%	12%	95%
COc1ccc(NC(=O)COC(=O)C2CC2)cc1S(=O)(=O)N1CCCCC1	?	4%	-28%	13µM*
Cc1ccc(S(=O)(=O)c2nc(-c3cccs3)oc2NCCCN(C)C)cc1	-26%	14%	4%	-8%
COc1cc(C(O)P(=O)(OC2CCCCC2)c2ccc(N(C)C)cc2)cc(OC)c1OC (stereo unspecified)	13µM*	3%	20%	?
O=C(Nc1ccc([N+](=O)[O-])cc1)Nc1ccc([N+](=O)[O-])cc1	2.4µM*	·	·	2.7µM*
Cc1cc(-n2c(SCc3ccccc3F)nc3n[nH]c(C)c3c2=N)ccc1Cl	4.7µM*	-9%	10µM*	?
CCn1cc(C(=O)NN)c(=O)c2cc(F)c(N3CCN(C)CC3)cc21	12µM*	68%	-15%	?
CCN1C(=O)[C@H]2[C@@H](c3ccc(-c4ccccc4)c(OC)c3)N[C@@](Cc3ccccc3)(C(=O)OC)[C@H]2C1=O	0.66µM*	12%	18%	1.9µM*
COc1ccc(S(=O)(=O)Nc2cccc(S(=O)(=O)N3CCCCCC3)c2)cc1	?	-4%[11.6 µM]	7%	2%
CC[C@]12c3[nH]c4ccccc4c3CCN1C(=O)C(CC(=O)NCc1ccco1)C[C@@H]2C(=O)N1CCN(C(=O)c2ccco2)CC1 (stereo partly specified)	·	-3%	5%	·
Oc1ccccc1-c1cc(C(F)(F)C(F)F)nc(-c2ccccc2)n1	61%	-2%	?	3%
CC(C)c1ccc(/C=C2\SC(=O)N(CC(=O)NC3C=CS(=O)(=O)C3)C2=O)cc1 (stereo unspecified)	?	-5%	-6%	?
COc1ccccc1NCC(=O)N/N=C/c1c(O)ccc2ccccc12	0%	82%	2.8µM*	?
COC(=O)c1ccc(-n2c(C)cc(-c3csc(NC(=O)c4ccc(S(=O)(=O)N(C)C)cc4)n3)c2C)cc1	?	34%	-27%	?
COc1cc(S(=O)(=O)N(Cc2ccc(C)cc2)C2CCCCC2)ccc1-n1cnnn1	·	-2%	-13%	5.9µM*
CCOC(=O)N1CCN(C(=O)C[C@@H]2C[C@@]3(C(=O)OCC)CCCC=C3N(Cc3ccccc3)C2=O)CC1	·	-7%	·	·
CCN=c1scc(C)n1/N=C/c1ccc(O)c(O)c1O	7.4µM*	?	-5%	?
CCOC(=O)c1c(NC(=O)CSc2nnnn2C)sc(C(=O)N(C)C)c1C	13%	7%	7%	-15%
CCCCCn1c(N2CCN(Cc3ccccc3)CC2)nc2c1c(=O)[nH]c(=O)n2C	?	23%	10µM*	12µM*
Cn1cccc1-c1cc(C(=O)N/N=C/c2ccc(Cl)cc2)[nH]n1	492%	9%	?	-23%
Cc1cccc(Nc2nnc(SCC(=O)Nc3cccc(S(=O)(=O)N4CCCCC4)c3)s2)c1	-16%	-11%[11.6 µM]	13µM*	29%
CC1(C(=O)NCc2ccccc2)CSCC(=O)N1C1CC1 (stereo unspecified)	·	0%	·	·
CC(=O)c1c(C)[nH]c(C(=O)Nc2ccc(S(=O)(=O)N(C)C)cc2)c1C	13µM*	0%	-19%	?
COc1ccccc1C(=O)NC1CCSc2ccccc21 (stereo unspecified)	?	5%	-12%	-24%
SMILES	Pf growth 96h	AMA1-RON2 inh	HCV inhibitor	Pf growth 48h
NNC(=O)COc1ccc(-c2n[nH]c(C(F)(F)F)c2-c2ccc(Br)cc2)c(O)c1	8.3µM*	31%	-25%	9.3µM*
Cn1cccc1C(=O)Nc1nc(-c2ccccn2)cs1	15µM*	-9%	14µM*	?
COc1ccc(CNC(=O)c2ccccc2NC(=O)C2=CSCCO2)c(OC)c1	?	-9%	?	?
Cc1ccc(OC(C)C(=O)Nc2cccc(S(=O)(=O)N3CCCCCC3)c2)cc1 (stereo unspecified)	·	-4%	·	·
CCC1CN(C(=O)N2CCC(C(=O)Nc3ccccc3F)CC2)c2ccccc2O1 (stereo unspecified)	?	1%	?	-12%
COCC(C)NCc1ccc(OC)c(Br)c1 (stereo unspecified)	12µM*	-20%	5%	-29%
COc1ccc(CN2CCC(Oc3cc(C(=O)NC4CC4)ccc3OC)CC2)c(O)c1	31%	-4%	?	2.3µM*
CCC1(c2ccc(F)cc2)NC(=O)N(CC(=O)c2cc(C)n(C3CC3)c2C)C1=O (stereo unspecified)	?	-6%	-1%	15µM*
COc1ccc(N2CCN(c3ncnc4scc(-c5ccccc5)c34)CC2)cc1	?	?	?	9.3µM*
COc1ccc(CNC(=O)CN2C(=O)NC(c3ccccc3)(c3ccccc3)C2=O)cc1OC	·	-7%[11.6 µM]	-25%	·
Cc1ccc(OCCn2cnc3c2c(=O)n(C)c(=O)n3C)cc1	-11%	10%	3.5µM*	-5%
C#CCOCCOCCOCCNc1nc(N2CCN(C(=O)[C@H](C)n3cc(CCC(=O)O)nn3)CC2)nc(N2CCN(C(=O)[C@H](C)n3cc(CCC(=O)O)nn3)CC2)n1	·	0%	-2%[8.37 µM]	·
Cc1ccc2nc(NCC(=O)O)nc(-c3ccccc3)c2c1	15%	44%	0%	12%
CCOc1ccc(S(=O)(=O)N(C)c2ccc(OCC(=O)NCc3ccc(C(=O)OC)cc3)cc2)cc1	-31%	-9%	-29%	-18%
Cc1ccc(CNC(=O)CSc2nc3ccsc3c(=O)n2NC(=O)c2ccccc2)cc1	37%	34%	-19%	59%
Cc1ccc(S(=O)(=O)Nc2c(NC3CCCCC3)c3ccccc3oc2=O)cc1	8%	0%	6%	22%
COc1ccc2cc3cc(C(=O)NCCCN4CCC(C)CC4)oc3nc2c1	-31%	14%	?	?
CCC(c1nnnn1Cc1ccccc1)N1CCN(C(=O)c2ccco2)CC1 (stereo unspecified)	2%	-8%	-1%	-22%
C=CCn1c2ccccc2c2nnc(SCCCn3c(=O)[nH]c4ccccc43)nc21	-11%	-8%	10µM*	13µM*
Cc1cc(N/N=C/c2ccc(Cl)cc2)nc(NCc2ccccc2)n1	0.74µM*	-27%	35µM*	1µM*
Cc1cc(C)c(C(=O)CSc2nnc(-c3cccnc3)n2C)c(C)c1	·	6%	3%	12µM*
CCCn1c(N)c(C(=O)CSc2nnc(-c3ccoc3C)n2C)c(=O)n(C)c1=O	?	8%	9%	?
O=C(Nc1nccs1)c1ccc(COc2ccccc2Br)o1	·	4%	11µM*	?
CC(C)CCON=O	-2%	·	·	-5%
CC(=O)C1=C(c2ccc(Br)cc2)C(=O)c2ccccc2C1=O	?	16µM*	?	?
